# Rows were chosen to be rich in hits. Some 4.1% of all compounds tested hit in one or more screens of this group.
# hcDAF-12 act: H. contortus DAF-12 nuclear receptor activators, primary screen, cell-based, luminescence, HEK293, lit1-tk-luc reporter | HEK293 hcDAF-12 lit1-tk-luc reporter; 0% DMSO, 100% Δ7-dafachronic acid | activation, % at 6.8 µM | 370,000 tested, 1.4% active | AID 652067, 2013;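 active = activation above the mean of all tested compounds plus 3 SD, cut at about 5.5% in these data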
# DAX1 inh-1: DAX1 (NR0B1) inhibitors on StAR promoter, primary screen, cell-based, luminescence, SF-1 (NR5A1), full-length DAX-1. HEK293T StAR-luciferase reporter, SF-1/DAX-1 repression relief. 370,000 tested, 1.1% active. AID 652010, 2013. inhibition, % at 6.8 µM;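 active = inhibition above the mean over all tested compounds plus 3 SD, cut at about 3.6% in these data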;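 note: higher inhibition means more luminescence from relief of DAX-1 repression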
# hgDAF12 agonist: H. glycines DAF-12 receptor agonists, primary screen, cell-based, luminescence, HEK293, GAL4 fusion, UAS-luciferase; activation, % at 6.8 µM; HEK293 GAL4-hgDAF12 UAS-luciferase reporter, agonist luminescence; normalized to butyrate control; 370,000 tested, 1.8% active;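 active = activation above a cutoff set at the mean of all screened compounds plus 3 SD, cut at about 10% in these data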
# ssDAF12 agonist: S. stercoralis DAF-12 nuclear receptor activators, primary screen, cell-based, luminescence, HEK293, GRIP1 co-expression, lit1-tk-luc; HEK293 ssDAF-12/GRIP1 lit1-tk-luc reporter; % of 3 µM dafachronic acid response; activation, % at 6.8 µM; 370,000 tested, 1% active; AID 652126, 2013;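 active = activation above the mean over all tested compounds plus 3 SD, cut at about 0.9% in these data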
# PolyA inhibitor: polyadenylation inhibitors in yeast reporter cells, primary screen, luminescence, S. cerevisiae. S. cerevisiae SKY197-pL101 polyadenylation reporter, beta-gal luminescence; efflux-impaired pdr1/pdr3 knockout yeast; score 100 = 6 SD above DMSO. activity score, % at 12 µM. 300,000 tested, 0.02% active. AID 1875, 2009;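 active = lowest replicate activity score at least 50, where 100 means six control SD above control mean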;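 note: yeast exposed to compound for 9 h at 30 °C; higher score means more reporter readthrough which indicates perturbed polyadenylation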
# DAX1 inh-2: DAX1 (NR0B1) inhibitors, primary screen, cell-based, HEK293, Gal4-DAX1, luciferase luminescence; AID 504766, 2011; 340,000 tested, 0.99% active; inhibition, % at 6.75 µM; HEK293 Gal4-DAX1 luciferase reporter; Nuclear receptor subfamily 0 group B member 1 (Homo sapiens), P51843;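 active = inhibition above the mean over all tested compounds plus 3 SD, cut at about 4.2% in these data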;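 note: inhibition shows as a rise in luminescence from relieved DAX1 repression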
# LXRb hcDAF ctr: LXR agonists, Gal4 luciferase reporter, confirmation, counter-screen for hcDAF-12 agonist project, cell-based, luminescence, HEK293, H. contortus campaign. shares compounds with hcDAF-12 act. HEK293 Gal4-LXR tk-luc reporter, 24 h; normalized: DMSO 0%, positive control 100%. activation, % at 6.8 µM. 3,400 tested, under 10 active. AID 743027, 2013;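 active = mean percent activation of the reporter above a cutoff set as the average over tested compounds plus their standard deviation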
# Target sequence (P55055 whole entry, looked up, the tested form may be a part): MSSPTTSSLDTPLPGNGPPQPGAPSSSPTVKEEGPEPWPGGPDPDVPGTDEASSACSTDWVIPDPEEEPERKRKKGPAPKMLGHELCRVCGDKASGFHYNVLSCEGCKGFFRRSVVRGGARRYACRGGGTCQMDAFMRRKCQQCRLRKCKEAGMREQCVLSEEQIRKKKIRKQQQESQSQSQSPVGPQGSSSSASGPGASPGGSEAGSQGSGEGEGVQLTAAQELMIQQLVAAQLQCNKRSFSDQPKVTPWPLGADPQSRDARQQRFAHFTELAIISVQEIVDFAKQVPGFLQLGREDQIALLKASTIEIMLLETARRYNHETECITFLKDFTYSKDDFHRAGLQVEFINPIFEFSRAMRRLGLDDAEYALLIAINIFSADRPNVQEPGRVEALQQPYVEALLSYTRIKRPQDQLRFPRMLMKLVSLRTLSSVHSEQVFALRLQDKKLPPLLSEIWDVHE
# hcDAF12 conf: H. contortus DAF-12 receptor agonists, confirmation, cell-based, luminescence, HEK293, lit1-tk-luc, triplicate. shares compounds with hcDAF-12 act. HEK293 hcDAF-12 lit1-tk-luc reporter; % of Δ7-dafachronic acid response. activation, % at 6.8 µM. 3,400 tested, 61% active;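 active = mean activation across triplicate tests above the threshold derived from the earlier primary screen, cut at about 5.5% in these data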
# Hits are given with their value; – = inactive; · = not tested or not shown.
SMILES,hcDAF-12 act,DAX1 inh-1,hgDAF12 agonist,ssDAF12 agonist,PolyA inhibitor,DAX1 inh-2,LXRb hcDAF ctr,hcDAF12 conf
COC(=O)c1cc2c(c3c4cc(OC)ccc4n(C(=O)c4ccccc4)c13)C(=O)N(Cc1ccco1)C2,–,–,–,–,·,·,·,·
Clc1cccc(Cc2c(-c3ccco3)nc3c4ccccc4ccn23)c1,–,–,–,–,·,·,·,·
Cc1cccc(-c2cc3c(N=O)c4ccccc4c-3n[nH]2)c1,12,3.9,17,1.2,–,6.9,–,17
O=C(NCCN1CCOCC1)c1ccccc1N1C(=O)[C@@H]2Cc3c([nH]c4ccccc34)C(c3ccc(F)cc3)N2C1=O (some centres undefined),–,–,–,–,–,–,·,·
S=C(Nc1ccc(Cl)c(Cl)c1)Nc1nnc(-c2ccncc2)s1,–,·,–,–,·,·,·,·
O=C(O)c1ccc2c(c1Nc1ccccc1)C(=O)c1ccccc1C2=O,7.5,–,–,–,–,4.4,–,–
COC(=O)[C@]12C[C@H](CC(=O)N3CCSCC3)C(=O)N(CCC3=CCCCC3)C1=C[C@H](C1CCCC1)O[C@@H]2C,–,–,–,–,·,·,·,·
Cn1c(=N)n(CC(=O)c2ccccc2)c2ccccc21,18,–,11,2.5,–,·,–,25
CCCNc1nc(Cl)nc(NCc2cccnc2)n1,–,–,–,–,–,–,·,·
O=C(NC(=S)Nc1ccc(Cl)cc1)c1ccccc1,8.0,–,13,–,–,–,–,–
CCc1cccc2c(=O)c(C(=O)N3CCCCCC3)c[nH]c12,–,–,–,–,–,–,·,·
FC(F)(F)c1nc2ccccc2c2nc3ccccc3n12,8.3,–,–,–,–,–,–,–
CC(Sc1nnc(NC2CC2)s1)C(=O)Nc1ccc(S(N)(=O)=O)cc1 (centres undefined),–,–,–,–,·,–,·,·
CCC1C(=O)Nc2nc(-c3ccccc3)c(-c3ccccc3)n2N=C1C (centres undefined),–,–,–,–,–,–,·,·
CN(C)[C@H]1CCN(c2cccc3c2S(=O)(=O)N2CC[C@@H](C2)O3)C1,–,–,–,–,·,·,·,·
COc1ccc(NC(C)=O)cc1S(=O)(=O)NCc1ccc2c(c1)OCO2,–,–,–,–,·,–,·,·
Cc1noc(C(=O)Nc2cc(Cl)ccc2O)c1Cl,7.4,–,–,–,–,–,–,–
O=C(CSc1ccccn1)Nc1ccc(NC(=O)CSc2ccccn2)cc1,–,–,–,–,–,–,·,·
COC(=O)c1cccc(C(=O)Nc2ccc(C)cc2)n1,7.1,–,–,1.0,–,–,–,7.5
COc1ccc(-c2cc3nc(C)cc(C)n3n2)cc1,9.2,–,12,2.7,–,8.0,–,13
O=C(O)Cc1sc(Nc2cccc3ccccc23)nc1-c1ccc(Cl)cc1,6.7,–,–,–,–,–,–,–
C/C(N)=C(/C#N)C(=O)CSc1nnnn1-c1ccc(C)cc1,7.0,–,–,–,–,–,–,–
Cc1cc(C)n(-c2nc(C)nc3c2cnn3-c2ccccc2)n1,10,–,–,–,–,–,–,7.8
O=C(Nc1nc2ncccn2c1-c1ccccc1)c1ccc(F)cc1,–,–,–,–,·,·,·,·
Cc1ccc(N/N=C2\CS(=O)(=O)N(C)c3ccsc32)cc1,10.1,–,–,1.2,–,10.7,–,8.7
SMILES,hcDAF-12 act,DAX1 inh-1,hgDAF12 agonist,ssDAF12 agonist,PolyA inhibitor,DAX1 inh-2,LXRb hcDAF ctr,hcDAF12 conf
Cc1ccc(C(=O)OCc2cc(=O)n3ccsc3n2)s1,–,–,–,–,·,–,·,·
Cn1c(CC(=O)Nc2ccccc2)cc2ccccc21,9.9,–,–,1.0,–,–,–,7.6
C/C(=N\Nc1nc2ccccc2[nH]1)c1cc2ccccc2o1,7.4,–,–,–,–,–,–,8.7
COc1ccc2c(C(=O)c3ccc(Cl)cc3)n(CCCC(N)=O)[n+]([O-])c2c1,6.9,–,–,–,–,–,–,–
OC1COC(OCC2OC(OCc3ccccc3)C(O)C(O)C2O)C(O)C1O (centres undefined),–,–,–,–,–,–,·,·
Cc1ccc(-c2cc(C(=O)Nc3cc(C)ccc3O)no2)cc1,–,–,–,–,–,–,·,·
Cc1cc(NS(=O)(=O)c2ccc(NC(=O)CSc3nnc(-c4ccncc4)n3Cc3ccco3)cc2)nc(C)n1,–,–,–,–,·,·,·,·
Cc1cc(C)cc(NC(=O)CC2Oc3ccc(C)cc3NC2=O)c1 (centres undefined),–,–,–,–,–,–,·,·
COC(=O)[C@]12C[C@H](CC(=O)NCCCN3CCCC3=O)C(=O)N(Cc3ccc(Cl)cc3Cl)C1=C[C@H](C(C)C)O[C@@H]2C1CC1,–,–,–,–,·,·,·,·
COc1ccc(OC)c(NC(=O)COC(=O)/C=C/c2ccccc2Cl)c1,7.1,–,–,–,–,–,–,–
CCc1sc(C(=O)Nc2cccc(-n3cnnn3)c2)cc1C,–,–,–,–,·,–,·,·
Cc1ccc(CN=C2Nc3ccccc3CS2)cc1,9.7,4.1,15.4,–,–,–,–,10.1
CC(C)CCNC(=O)C(=O)NCCC1=CCCCC1,6.7,–,–,–,–,–,–,–
c1nc(NCC2CCCO2)c2cc(-c3ccc4c(c3)OCO4)ccc2n1 (centres undefined),–,·,–,–,·,·,·,·
C[C@@H](NC(=O)C[C@H]1CC[C@H]2[C@@H](COc3ccc(NC(=O)Nc4ccccc4)cc3C(=O)N2C)O1)c1ccccc1,–,–,–,–,·,·,·,·
CCc1ccc(OCC(=O)NC(C)(C)C)cc1,10.9,–,–,–,–,–,–,–
NC(=O)c1ccccc1N/C=C/C(=O)c1ccc(Cl)cc1,6.7,–,–,–,–,–,–,–
CCC(C)c1ccccc1N1CC(C(=O)N(C)CC(=O)Nc2cccc(F)c2)CC1=O (centres undefined),–,–,–,–,–,–,·,·

# Assay outcomes from PubChem BioAssay.
